Records with an inconclusive call do not appear. Values without a mark were called inactive. Calls of active or inactive are those of the source. The call rests on the fitted dose curve; in most records, active means well fitted activation curve with a large enough effect; inconclusive means small, poorly fitted or top-dose-only effect; inactive means flat fitted curve, though single readings scatter.
assay: Cellular Toxicity (caspase-3) Jurkat (AID 655); conditions: Jurkat caspase-3 activation, luminescence; caspase-3 activation: at 92.2 µM (top of the series), DMSO = 0%, tamoxifen = 100%;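 further: cells exposed to compound for 16 h at 37 °C before reading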
Excerpt: NIH Chemical Genomics Center [NCGC]
NIH Molecular Libraries Screening Centers Network [MLSCN]
National Institutes of Environmental Health Sciences [NIEHS]
National Toxicology Program [NTP]
We have developed a 1536-well cell-based assay for quantitative high throughput screening (qHTS) against a number of cell lines to determine in vitro caspase 3/7 of small molecules. This particular assay uses the Jurkat cell line which is derived from human T cell leukemia.
NCGC Assay Protocol Summary:
The Caspase-Glo 3/7 assay (Promega) is a homogeneous method to measure caspase-3 and caspase-7 activities in cultured cells. The quantitation of caspase 3/7 activity is based on the cleavage of a peptide-aminoluciferin substrate. After caspase cleaves the substrate the free aminoluciferin is liberated and serves as the substrate of luciferase, which generates the light. The luminescent signal is proportional to amount of caspase 3/7 activity present.
Using the Caspase-Glo 3/7 assay, the amount of caspase 3/7 activity was measured in the Jurkat cell line with complete culture medium following compound treatment for 16 hours. The assay was performed in opaque white 1536-well plates. In the screen, tamoxifen and doxorubicin were used as positive controls. Library compounds were measured for their ability to cause the activation of caspase 3/7 in the cell line, as reflected by an increase in luminescence signal, in a concentration-dependent manner. Data were normalized to the controls for basal activity (DMSO only) and 100% stimulation (100 uM tamoxifen). AC50 values were determined from concentration-response data modeled with the standard Hill equation.
qHTS protocol for caspase 3/7 assay in Jurkat cells
[Step] [Parameter] [Value] [Description]
1. Reagent; 5 uL; 5000 Jurkat cells/well
3. Controls; 23 nL; Tamoxifen 0.23 uM to 100 uM & Doxorubicin 7.0 pM to 100 uM
4. Time; 16 hr; 37 °C incubation
5. Reagent; 5 uL; Caspase-Glo 3/7 reagent
6. Time; 20 min; Room Temperature
7. Detection; Luminescence; Viewlux plate reader
Keywords: caspase 3/7, apoptosis, Jurkat cell line, luminescence, NTPHTS, NTPHTS_NCGC, NIEHS, EPA, DSSTox, MLSMR, MLSCN, NIH Roadmap, qHTS, NCGC
Potency means the concentration at half of the fitted maximal effect.

Compound | caspase-3 activation | Potency
CC(C)OC(=O)Cc1ccccc1 | -1.43% | –
c1ccoc1 | 0.558% | –
Cc1cc(N=Nc2ccccc2C)ccc1N | 2.76% | –
CC(=O)CCC(C)=O | 0.378% | –
CN(C)c1ccc(N(C)C)cc1 | 1.91% | –
COc1ccccc1N | 5.87% | –
Cc1cccc(N)c1C | 0.961% | –
CCN(N=O)C(N)=O | 0.577% | –
NC1CCC(CC2CCC(N)CC2)CC1 (stereo not given) | 0.418% | –
Cc1cnc[nH]1 | 1.79% | –
ClC(Cl)(Cl)C(Cl)(Cl)Cl | -0.424% | –
O=[N+]([O-])c1cc(Cl)c(Cl)cc1Cl | 2.39% | –
C=CCCl | 0.433% | –
CCCCCCCCCCCOC(=O)c1ccccc1C(=O)OCCCCCCCCCCC | 2.1% | –
C[N+](=O)[O-] | 0.536% | –
Oc1cc(Cl)ccc1Cl | 1.27% | –
C=COC(C)=O | 1.08% | –
CCCCOC(C)=O | 1.84% | –
CC(C)(Cl)Cl | -0.572% | –
CCOC(=O)C1OC1(C)c1ccccc1 (stereo not given) | -2.16% | –

Compound | caspase-3 activation | Potency
ClCc1ccccn1 | 1.38% | –
Oc1c(Cl)c(Cl)cc(Cl)c1Cl | 83.2% (active) | –
CCCCC#N | 0.125% | –
Nc1cc(Cl)ccc1O | 15.3% | –
c1ccc(C2CO2)cc1 (stereo not given) | 1.66% | –
O=c1ccc(=O)[nH][nH]1 | 1.49% | –
Nc1cc(Cl)cc(C(=O)O)c1Cl | -0.545% | –
CC(C)(C)OOC(=O)c1ccccc1 | 6.04% | –
Oc1cc(Cl)c(Cl)c(Cl)c1 | 14.2% | –
Nc1cccc2ccccc12 | – | 25.1 µM (active)
Clc1cc(Cl)c(Cl)c(Cl)c1 | 0.108% | –
Oc1c(Cl)cccc1Cl | 2.96% | –
CCOS(C)(=O)=O | 0.622% | –
COP(=S)(OC)SCn1nnc2ccccc2c1=O | -1.97% | –
CCOC(=O)CC(SP(=O)(OC)OC)C(=O)OCC (stereo not given) | 1.26% | –
ClCCOCCCl | -0.264% | –
N#CCBr | 0.425% | –
OCCBr | -0.73% | –
Brc1cccc(-c2ccccc2)c1 | 1.47% | –
Nc1cc(Cl)cc(Cl)c1 | -0.381% | –

Reference: PubChem BioAssay (NCATS)
